The list is not random: actives were taken first. Their share in the collection is about 21%.
Shiga toxin inh = inhibitors of Shiga toxin in Vero cells; Vero cells, Shiga toxin protein synthesis inhibition reporter; inhibition, % at 38.7 µM; 290,000 tested, 9.2% active; in the data active = inhibition mostly above about 28%, no sharp cut-off; inactive = mostly below about 43%
Pf growth 48h = P. falciparum growth inhibition at 48 hours (one generation); P. falciparum luciferase growth in erythrocytes, 48 h; Potency, µM (highest dose often 28.7 µM), actives largely listed as inhibitors; 310,000 tested, 5.9% active; AID 504832
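Erythrocytes infected with P. falciparum carrying an integrated firefly luciferase reporter (2% hematocrit, 0.1% parasitemia final) were exposed to compounds in RPMI 1640 with 0.5% Albumax at 37 C, 5% CO2. Growth inhibition was scored as reduced luminescence.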
CHX counter = affects cycloheximide protein synthesis inhibition readout, counter-screen; cell reporter, cycloheximide protein synthesis inhibition counterscreen; max response, %; 300,000 tested, 12% active; AID 2314; in the data active = max response mostly above about 13%, no sharp cut-off; inactive = mostly below about 14%; note: read at 38.3 µM for the half of the compounds with a filed dose
Pf growth 96h = P. falciparum growth inhibition at 96 hour, primary screen for plastid delayed-death inhibitors | P. falciparum luciferase reporter growth, 96 h | Potency, µM (series often up to 28.7 µM), hits mostly inhibitors | 320,000 tested, 6.9% active | AID 504834
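Two-generation exposure (96 h) targets delayed-death phenotype. Reporter parasites carrying integrated firefly luciferase, in red cells at 2% hematocrit and 0.05% parasitemia final, kept at 37 C, 5% CO2; luminescence loss indicates inhibition.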
NS1 inh = inhibitors of influenza NS1 protein function. Potency, µM (series often up to 46.1 µM). 270,000 tested, 0.4% active. AID 2326; calls by dose curve; note: actives are rising curves; nearly all actives have a fitted effect of over 50% in size
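Compounds were scored for reversing the slow growth caused by influenza A NS1 in S. cerevisiae, measured by optical density at 600 nm. Assay medium contained 2% galactose at pH 6.0; NS1-free yeast of the same strain were the positive control.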
Each line names hits and unclear results; the compound was inactive in the other large screens; ! = repeats disagree. Unless noted, calls come from the whole dose curve; as a rule, active = well fitted inhibition curve with a large enough effect; inconclusive = small, poorly fitted or top-dose-only effect, or another doubt; inactive = no such curve, though single readings can be large or run the other way.

COc1nc(Nc2nc3ccccc3c(=O)[nH]2)nc2ccc(C)cc12	Pf growth 48h 2.6µM, Pf growth 96h inconclusive
O=C(CC12CC3CC(CC(C3)C1)C2)Nc1c(F)cccc1F	none
COc1ccc(NC(=O)NN2CCN(C)CC2)cc1OC	Shiga toxin inh 21, CHX counter 27
Cc1nc(N2CCN(c3ccccn3)CC2)c2c(C)c(C(=O)N3CCN(c4ccccc4F)CC3)sc2n1	Pf growth 48h 8.3µM
COCCN=c1scc(-c2cc(OC)ccc2OC)n1/N=C/c1c[nH]c2ccccc12	Pf growth 48h inconclusive, NS1 inh inconclusive
O=c1sc2ccccc2n1COc1ccc(Cl)cc1	CHX counter 35 (no result: Pf growth 48h)
Cc1oc(-c2cccs2)nc1CS(=O)CC(=O)NCCCOC(C)C (stereo unspecified)	none
COCCN1C(=O)C(=O)/C(=C(/O)c2ccc(OC(C)C)cc2)C1c1cccnc1 (stereo unspecified)	Pf growth 96h 14.7µM
COc1cc(/C=N/N=C2/NC(=O)C(c3ccccc3)S2)ccc1O (stereo unspecified)	none
N#CCSc1ccccc1NC(=O)COC(=O)Cc1c[nH]c2ccccc12	Pf growth 48h 10µM, Pf growth 96h 6.6µM (no result: Shiga toxin inh, CHX counter, NS1 inh)
COc1ccc2c3n([n+]([O-])c2c1)CCN=C3c1ccc(Cl)cc1	none (no result: Shiga toxin inh, CHX counter, NS1 inh)
C/C(=N/NC(=O)c1ccccn1)c1ccco1	none
O=C(NCCOc1ccc(Cl)cc1)C1CCCCC1	Pf growth 48h 11.7µM (no result: NS1 inh)
N/C(=N\c1nc2ccccc2o1)NC(=O)c1ccccc1F	Shiga toxin inh 100.0, CHX counter 47.4
COCCNC(=O)/C(C#N)=C/c1cc(C)n(-c2ccc(C)cc2)c1C	Shiga toxin inh 63, CHX counter 49
S=C1NNC2(NN1)C1CC3CC(C1)CC2C3	Shiga toxin inh 45, CHX counter 32
Cc1cccc(CCNC(=O)c2cccc(NC3=NC4CS(=O)(=O)CC4S3)c2)c1 (stereo unspecified)	Pf growth 96h 15µM
Cc1ccc2c(c1)c(C)c(C)n2CC(O)Cn1nnc2ccccc21 (stereo unspecified)	CHX counter 30, Pf growth 96h inconclusive
COc1ccc(/C=N/NC(=O)c2ccoc2C)cc1COc1c(C)cccc1C	Shiga toxin inh 117, Pf growth 48h inconclusive, CHX counter 33, Pf growth 96h 10µM
Cc1cccc(CSc2nc(N)c(C#N)c(-c3cccs3)c2C#N)c1	Pf growth 48h 13µM, Pf growth 96h inconclusive
Cn1c(COc2ccc(F)cc2)nc2ccccc21	Shiga toxin inh 68, CHX counter 43, Pf growth 96h inconclusive
COc1ccc(CNC(=O)C2CCN(C(=O)c3csc(Nc4ccc(C)cc4)n3)CC2)cc1	Pf growth 48h 8.3µM
O=S(=O)(/N=C(/c1ccccc1)N1CCCCCC1)c1ccccc1	none
C=CCn1c(SCC(=O)NC(=O)NCCC)nnc1C1CCCCC1	Pf growth 48h inconclusive, Pf growth 96h inconclusive
CCc1nn(C(CC)C(=O)NCCCc2ccccc2)c(=O)c2cc3occc3n12 (stereo unspecified)	none
COc1ccc(OC)c(S(=O)(=O)N2CCC(C(=O)Nc3ccc(C)c(C)c3)CC2)c1	Pf growth 48h inconclusive (no result: Pf growth 96h)
COc1ccc(CNC(=O)COC(=O)c2c(NC(C)=O)sc(C)c2C)cc1	Pf growth 48h inconclusive (no result: Shiga toxin inh, CHX counter, NS1 inh)
C=CCN(c1ccccc1)S(=O)(=O)c1c(C)[nH]c(=O)[nH]c1=O	Pf growth 96h inconclusive (no result: NS1 inh)
Cc1cc2c(C)ccc(C)c2nc1SCC(=O)c1cccs1	Pf growth 48h inconclusive
CC(=O)Nc1ccc(S(=O)(=O)N2CCSC2c2ccc(C)cc2)cc1 (stereo unspecified)	NS1 inh inconclusive
COC(=O)Nc1nnc(-c2ccco2)s1	CHX counter 12
OC1CCN(C(=S)Nc2ccc(Oc3ccccc3)cc2)CC1	none
O=C(Nc1ccc(C(=O)NCc2ccc(F)cc2)cc1)C1=CSCCO1	Shiga toxin inh 102, Pf growth 48h inconclusive, CHX counter 38
O=C(CNCC1CCCO1)N1CCCc2ccccc21 (stereo unspecified)	none
CCCn1cc(S(=O)(=O)CC(=O)NC2CCCCC2)c2ccccc21	Pf growth 96h inconclusive
CCOC(=O)c1c(C=O)c2ccccc2n1CC	Pf growth 96h inconclusive (no result: NS1 inh)
Cc1cccc(NC2=CC(=O)OC(C)C2)c1 (stereo unspecified)	none (no result: Pf growth 96h)
Cc1cc(C)c(C)c(OCC(=O)N2CCOCC2)c1	Pf growth 96h 13µM (no result: Pf growth 48h)
COC(=O)c1ccc(N2C(=O)C3CC(C)=C(C)CC3C2=O)cc1 (stereo unspecified)	Pf growth 48h inconclusive (no result: NS1 inh)
CSc1nc(N)nc(SCC(=O)c2ccccc2)c1C#N	CHX counter 19.1, NS1 inh inconclusive
Cc1ccc(OCC(=O)NCc2ccccn2)c(Br)c1	Shiga toxin inh 78, CHX counter 31 (no result: Pf growth 96h)
Cc1cccn2c(=O)c3cc(C#N)c(=O)n(CC4CCCO4)c3nc12 (stereo unspecified)	Pf growth 48h inconclusive, Pf growth 96h inconclusive
